This is part of a sample that, as a whole, favours compounds with a hit. Of some 83,000 tested, about 20% had one in any assay.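 Growth was measured after 48 h exposure to one concentration of compound in 96-well plates. Values under 10 count as active.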 A number with no mark means an inactive call. Activity calls are given as the source filed them.

Assay in all cases: NCI-60 one-dose screen, 48 h (100 = growth as untreated, 0 = no growth, -100 = all killed)
Holding throughout (conditions): 10 µM unless noted

The test system of test [1] is SK-MEL-2 melanoma.
Test [2] deals with EKVX NSCLC.
The subject of test [3] is SN12C renal.
Test [4] has as its system UO-31 renal.
Test [5] concerns TK-10 renal.
The test system of test [6] is ACHN renal.
Test [7] deals with CAKI-1 renal.
The subject of test [8] is CCRF-CEM leukemia.
In test [9] the test system is MOLT-4 leukemia.
Test [10] relates to SR leukemia.
Test [11] deals with RPMI-8226 leukemia.
For test [12], the system named is OVCAR-8 ovarian.
Test [13] concerns OVCAR-5 ovarian.
The test system of test [14] is OVCAR-4 ovarian.
The test system of test [15] is SK-OV-3 ovarian.
In test [16] the test system is IGROV1 ovarian.
Test [17] concerns OVCAR-3 ovarian.
The test system of test [18] is HS 578T breast.
The test system of test [19] is NCI/ADR-RES ovarian.
Test [20] deals with A498 renal.

Consider `CCc1c(Nc2ccccc2C)nc(N)[nH]c1=O`, for which the growth in [1] is 109%; in [2], 94.5%; in test [3], 100%; in [4], 90.7%; in test [5] it was 105%; in test [6], 106%. Besides, the growth in [7] is 90.9%; in test [8] it was 100%; in test [9], 99.4%; in [10], 85.9%; in test [11], 104%; in test [12], 119%. The growth in test [13] is 92.3%; in test [14], 107%; in [15], 109%; in test [16], 93.4%; in [17], 110%; in test [18], 115%. Besides, the growth in [19] was 109%.

On to `Cc1nn(-c2cc(=O)[nH]c3ccc(Cl)cc23)c(N)c1C#N`, for which the growth in [1] is 100%; in test [2] it was 92.3%; in test [3], 102%; in [4], 70.7%; in test [5] it was 133%; in [6], 99%. Moreover, the growth in test [7] is 85.8%; in [8], 101%; in test [9], 110%; in test [10] it was 121%; in test [11] it was 97.7%; in test [12] it was 91.6%. The growth is 99.3% in [13]; 89.2% in [14]; 102% in [15]; 73.1% in test [16]; 105% in test [17]; 103% in test [18]. In addition, in [19], the growth is 97.4%.

Consider `COc1ccc(-c2nc3ccc(-c4nc5ccc(N6CCN(c7ccc(F)cc7)CC6)cc5[nH]4)cc3[nH]2)cc1OC`, for which the growth is 109% in [1]; 99.6% in [2]; 80.7% in [3]; 89% in test [4]; 133% in test [5]; 62.3% in test [6]. In addition, the growth was 84.6% in [7]; 98.3% in test [20]; 20.9% in [8]; 4.42% (active) in test [11]; 62.6% in test [12]; 96.1% in test [13]. The growth was 80.5% in test [14]; 80.6% in test [15]; 72.8% in [16]; 90.4% in test [17]; 74.8% in [18]; 81.3% in test [19].

For `COc1ccc(C2Nc3c(c(C(C)(C)C)nn3-c3ccccc3)C(=O)CS2)cc1` (stereo not drawn), the growth was 98.8% in [1]; 93.9% in test [2]; 99.8% in test [3]; 72% in [4]; 100% in test [5]; 99.9% in test [6]. In addition, the growth was 81.9% in test [7]; 113% in [20]; 83.9% in [8]; 87% in test [10]; 82.7% in [11]; 98.4% in [12]. Also, the growth in test [14] was 114%; in [15], 106%; in [16], 84.3%; in test [17] it was 101%; in test [18], 118%; in [19], 94.8%.

For `Oc1cccc(-c2nc(N3CCOCC3)c3c4c(sc3n2)CCCC4)c1`, the growth in test [1] is 71.3%; in [2], 34.4%; in test [3], 38.8%; in test [4], 13.1%; in test [5], 70.6%; in test [6], 38.3%. Further, the growth in [7] was 69.8%; in test [20] it was 114%; in test [8] it was 60.5%; in test [10] it was 70.3%; in [11], 61%; in test [12] it was 51.9%. The growth in test [13] is 82.7%; in test [14], 45.9%; in test [15], 30.6%; in [16], 3.92% (active); in [17], 56.9%; in test [18], 10.2%. Further, the growth in [19] was 52.1%.

With `COc1ccc(S(=O)(=O)N2CCN(C)CC2)cc1NC(=O)c1[nH]c(C)c2c1CCCCC2=O`, the growth in test [1] is 79.6%; in test [2], 58.4%; in [3] it was 60.4%; in test [4] it was 37%; in test [5] it was 33.4%; in test [6] it was 58.6%. Besides, the growth is 21.2% in test [7]; 60.9% in test [20]; 75.5% in [8]; 58.2% in test [10]; 32.6% in test [11]; 63% in test [12]. In addition, the growth in test [13] was 59.5%; in test [14], 57%; in test [15], 44.7%; in [16] it was 47%; in test [17], 66.6%; in test [18], 28.9%. In addition, the growth in test [19] is 96.9%.

For the molecule `CON1C(=O)CC[C@]2(C)[C@H]3CC[C@@H]4C([C@@]5(C)CCC(=O)O5)CC[C@@]4(C)[C@]3(C)CC[C@H]2C1(C)C` (stereo partly drawn), the growth in test [1] is 94.6%; in [2], 93.3%; in test [3], 95.2%; in test [4], 94.4%; in test [5] it was 97.8%; in [6], 96.6%. The growth in test [7] was 75.7%; in [20], 99.6%; in test [8] it was 96.9%; in [11], 98.6%; in [12], 102%; in [13], 98.4%. For the same molecule, the growth in test [14] was 92.8%; in test [16], 111%; in test [17], 110%; in [18] it was 101%; in [19] it was 97.1%.

Turning to `Cc1cc2nc(NC(=O)CN3CCN(CCN4C(=O)c5cccc6cccc(c56)C4=O)CC3)sc2cc1C`, the growth was 107% in [1]; 82.1% in test [2]; 72.9% in [3]; 68% in test [4]; 95% in test [5]; 85.1% in test [6]. In addition, the growth is 88% in [7]; 71.5% in [8]; 45% in test [9]; 35.3% in test [10]; 57.8% in test [11]; 79.7% in test [12]. In addition, the growth in test [13] is 93.6%; in test [14], 84.3%; in test [15] it was 102%; in [16], 77.6%; in test [17], 101%; in [18] it was 92%. The growth in test [19] was 79%.

(Values after PubChem BioAssay (NCI).)
